# Test results: the supplement of paper PMC10981050
# “And” between values parts separate entries of the source, which are not always exact repeats. Equal values may be shown once. Where a name gives a salt, the structure may show the parent alone.
# How the values were obtained:
# Assay in all cases: cell viability relative to vehicle control; higher = less cytotoxic
# Conditions in all cases: 10 µM
# [1] = test system: K562
# In short: (§1)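 After removal of identity-inconsistent compounds, the Selleck bioactive, kinase and epigenetic probe libraries were screened on CRISPR-edited mutant clones and isogenic wild-type clones of four leukaemia lines. Plates were 384-well, each well holding 2000 cells in 50 µL medium and receiving a single 10 µM acoustically dispensed dose. CellTiter-Glo luminescence was read 48 h later, after the supernatant was taken off. Genedata Screener was used to express viability as percent of the on-plate vehicle control.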
# [2] = test system: MARIMO
# In short: as §1
# [3] = test system: MOLM14
# In short: as §1
# [4] = test system: OCI-AML2
# In short: as §1
Structure (SMILES),cell viability ([1]; SRSF2 genotype: SRSF2 P95H/wt),cell viability ([1]; SRSF2 genotype: SRSF2 wt/wt),cell viability ([2]; SRSF2 genotype: SRSF2 P95H/wt),cell viability ([2]; SRSF2 genotype: SRSF2 wt/wt),cell viability ([3]; SRSF2 genotype: SRSF2 P95H/wt),cell viability ([3]; SRSF2 genotype: SRSF2 wt/wt),cell viability ([4]; SRSF2 genotype: P95H/wt),cell viability ([4]; SRSF2 genotype: wt/wt)
CCOc1nc2cccc(C(=O)OCc3oc(=O)oc3C)c2n1Cc1ccc(-c2ccccc2-c2noc(=O)[nH]2)cc1 [Azilsartan Medoxomil (TAK-491)],97.7%,95.6%,101%,108%,105%,102%,102%,103%
"CC(=O)c1ccc(O)cc1O [2,4-Dihydroxyacetophenone]",100% and 87%,86.2%,93.5%,99.8%,96%,94.1%,92.3%,94.8%
COc1cc(C=CC=O)ccc1O [Ferulaldehyde],102% and 97.5%,98.5%,97%,103%,89.6%,97.7%,95.6%,111%
CCCCCCCCCCCC1=C(O)C(=O)C=C(O)C1=O [Embelin],91.7% and 88.2%,85.5%,90.3%,98.8%,90.9%,91.9%,89.3%,94.6%
CC1(C)S[C@@H]2[C@H](NC(=O)[C@H](N)c3ccccc3)C(=O)N2[C@H]1C(=O)OCOC(=O)[C@@H]1N2C(=O)C[C@H]2S(=O)(=O)C1(C)C [Sultamicillin],100% and 98.8%,106%,93.1%,101%,97.2%,102%,103%,116%
CC(=O)CCc1ccccc1 [Benzylacetone],100% and 103%,104%,101%,92.5%,106%,98.6%,106%,94.8%
CC(=N)NCc1cccc(CN)c1,103% and 97.3%,91.8%,96.3%,100%,95.6%,97.8%,95.4%,101%
COc1ccc(/C=C/C(=O)c2c(O)cc(OC)cc2OC)cc1 [Flavokawain A],95.5% and 92.8%,92.7%,78.9%,82.6%,72.6%,103%,71.2%,74.3%
CC1(N)CCN(c2cnc(-c3cccc(Cl)c3Cl)c(N)n2)CC1 [SHP099 hydrochloride],64.7% and 71.4%,71.9%,96%,106%,29.6%,22.8%,25.4%,38.7%
COc1cc(C)c(/C=C/C(C)=C/C=C/C(C)=C/C(=O)O)c(C)c1C [Acitretin],87% and 91.6%,90%,79.1%,88.1%,87.4%,89.2%,32.6%,52%
CC(C)(C)NS(=O)(=O)c1cncc(-c2cc(F)c3nc(N)nn3c2)c1,100% and 102%,101%,93.8%,93.9%,92.5%,103%,81.1%,80.8%
CCc1cc(Nc2nc(-c3ccc(-n4cnc(C)c4)c(F)c3)cs2)c(C)cc1C,96% and 99.5%,91.5%,93.8%,101%,96.6%,93.9%,94.2%,91.9%
CC1CNc2c(cccc2S(=O)(=O)N[C@@H](CCCNC(=N)N)C(=O)N2CC[C@@H](C)C[C@@H]2C(=O)O)C1 (stereo partly specified) [Argatroban],107% and 105%,94%,100%,108%,103%,101%,91.7%,107%
CCCCNc1cc(C(=O)O)cc(S(N)(=O)=O)c1Oc1ccccc1 [Bumetanide],105% and 102%,102%,96.5%,108%,105%,101%,99.9%,110%
COc1ccc2[nH]c(=O)oc2c1 [Coixol],94.8% and 103%,95%,97.8%,96.3%,103%,98.2%,102%,93.9%
CO[C@@]1(NC(=O)CSC[C@@H](N)C(=O)O)C(=O)N2C(C(=O)O)=C(CSc3nnnn3C)CS[C@@H]21 [Cefminox Sodium],103%,99%,105%,109%,96%,106%,99.4%,98%
C[C@](N)(Cc1ccc(O)c(O)c1)C(=O)O [Methyldopa (Aldomet)],90.6% and 100%,100%,97.2%,104%,98.3%,101%,98.4%,96.6%
Cc1c(C)c(NCC(=O)N(C)C2CCN(Cc3ccc(C(N)=O)cc3)CC2)c(C)c(C)c1N,103% and 95.7%,100%,99.4%,102%,87.1%,96.8%,98.7%,103%
CCCCCOc1ccc(-c2ccc(-c3ccc(C(=O)N[C@H]4C[C@@H](O)[C@@H](O)NC(=O)[C@@H]5[C@@H](O)[C@@H](C)CN5C(=O)[C@H]([C@@H](C)O)NC(=O)[C@H]([C@H](O)[C@@H](O)c5ccc(O)cc5)NC(=O)[C@@H]5C[C@@H](O)CN5C(=O)[C@H]([C@@H](C)O)NC4=O)cc3)cc2)cc1,77.8% and 78.3%,80.5%,95.7%,94.3%,82.7%,84.5%,77.5%,82.8%
CC(=O)OC/C=C(\C)CCC=C(C)C [Geranyl acetate],102% and 95.2%,107%,104%,112%,99.2%,111%,97.2%,103%
"Nc1ccc(Oc2ccc(-c3ccc(Oc4ccc(N)cc4)cc3)cc2)cc1 [4,4prime-Bis(4-aminophenoxy)biphenyl]",103% and 98.3%,110%,96.9%,101%,100%,102%,96%,112%

Structure (SMILES),cell viability ([1]; SRSF2 genotype: SRSF2 P95H/wt),cell viability ([1]; SRSF2 genotype: SRSF2 wt/wt),cell viability ([2]; SRSF2 genotype: SRSF2 P95H/wt),cell viability ([2]; SRSF2 genotype: SRSF2 wt/wt),cell viability ([3]; SRSF2 genotype: SRSF2 P95H/wt),cell viability ([3]; SRSF2 genotype: SRSF2 wt/wt),cell viability ([4]; SRSF2 genotype: P95H/wt),cell viability ([4]; SRSF2 genotype: wt/wt)
COc1nc(OCc2cccc(-c3ccccc3)c2C)ccc1CNCCNC(C)=O [BMS202 (PD-1/PD-L1 inhibitor 2)],10.8% and 26.5%,32.6%,60.9%,59%,41.6%,31.9%,53.5%,51.3%
C[C@H](NCc1ccc(OCc2cccc(F)c2)cc1)C(N)=O [Safinamide],101% and 109%,107%,103%,105%,98.7%,106%,104%,106%
"COc1ccc2c(c1)c(CC(=O)O)c(C)n2C(=O)c1ccc(Cl)cc1 [Indomethacin (Indocid, Indocin)]",98.6% and 106%,105%,110%,107%,106%,107%,117%,114%
COc1cc2oc(=O)ccc2c(OC)c1C[C@@H](O)C(C)(C)O [Toddalolactone],106% and 101%,104%,102%,105%,112%,106%,102%,104%
CC(=O)O/N=C1/C(c2c(O)[nH]c3cc(Br)ccc23)=Nc2ccccc21 [BIO-acetoxime],32.5% and 23.4%,25.4%,82.2%,88.4%,33.1%,24.4%,73.2%,76.2%
COc1cc2ncnc(Oc3ccc(CC(=O)Nc4cnn(C(C)C)c4)cc3)c2cc1OC,74.8% and 98.4%,72.4%,113%,107%,16.1%,14.1%,36.1%,42.4%
C/C(=C\C(=O)OCCCCCCCCC(=O)O)C[C@@H]1OC[C@H](C[C@@H]2O[C@H]2[C@@H](C)[C@H](C)O)[C@@H](O)[C@H]1O [Mupirocin calcium],90.7% and 86.2%,87.5%,84.3%,97.9%,94.2%,93.4%,97.3%,93.5%
CCS(=O)(=O)Nc1ccc2[nH]c(O)c(C(=Nc3ccc(CN4CCCCC4)cc3)c3ccccc3)c2c1 [Hesperadin],19.5% and 24%,15.9%,5.46%,9.42%,0.94%,0.3%,5.95%,9.44%
Nc1nc(=O)n([C@@H]2CS[C@H](CO)O2)cc1F [Emtricitabine],106% and 105%,104%,103%,106%,104%,107%,102%,108%
CCCOC(=O)c1ccc(O)cc1 [Propylparaben],96.5% and 97.2%,101%,91.3%,107%,98.9%,105%,95.6%,90.1%
Nc1ccc(Cl)cc1C(=O)C(F)(F)F [4-Chloro-2-(trifluoroacetyl)aniline hydrochl],106% and 98.3%,112%,101%,99.5%,105%,109%,105%,115%
N/C(=N\N=C\c1ccc(Cl)cc1)N/N=C/c1ccc(Cl)cc1 [Robenidine Hydrochoride],70.9% and 65.6%,67.4%,65.7%,67.8%,59.2%,65.9%,60.2%,73.3%
Cc1cc(C(C)(C)C)cc(C)c1CC1=NCCN1 [Xylometazoline HCl],92.4% and 97.6%,99.5%,95.4%,105%,102%,103%,93.4%,99.7%
Cn1cc(C2=C(c3ccc(Cl)cc3Cl)C(=O)NC2=O)c2ccccc21,97.9% and 94.8%,94.2%,94.7%,105%,103%,99.1%,95.8%,107%
CCOc1cc2ncc(C#N)c(Nc3ccc(F)c(Cl)c3)c2cc1NC(=O)/C=C/CN(C)C [Pelitinib (EKB-569)],9.19% and 1.6%,0.91%,5.88%,1.37%,0.45%,0.62%,0.33%,0.46%
CC(C)(Oc1ccc(Cl)cc1)C(=O)OCCOC(=O)c1cccnc1 [Etofibrate],96% and 91.7%,95.4%,93.2%,100%,94.7%,101%,83.5%,77.5%
CCOC(=O)OC(C)OC1=C(C(=O)Nc2ccccn2)N(C)S(=O)(=O)c2ccccc21 (stereo unspecified) [Ampiroxicam],96.8% and 104%,92.4%,101%,95.9%,93%,95.9%,104%,96%
COc1cc2ncnc(Nc3ccc(O)c(Br)c3)c2cc1OC,93.8% and 101%,96.4%,85.4%,84.6%,32.4%,24.3%,61.8%,63.9%
CC[C@H](NC(=O)[C@H](C)NC)C(=O)N1C[C@@H](O)C[C@H]1Cc1c(-c2[nH]c3cc(F)ccc3c2C[C@@H]2C[C@H](O)CN2C(=O)[C@H](CC)NC(=O)[C@H](C)NC)[nH]c2cc(F)ccc12,97.7% and 102%,99.4%,78.6%,93.4%,61.6%,65.4%,103%,107%
CNCc1ccc(C)c(NC(=O)c2ccc(Nc3nc(-c4ccccc4)c4ccccc4n3)cc2)c1,0.99% and 1.39%,1.34%,0.68%,0.61%,0.42%,0.52%,0.4%,0.57%
CN[C@@H]1[C@H](O)[C@H](NC)[C@H]2O[C@@]3(O)C(=O)C[C@@H](C)O[C@H]3O[C@@H]2[C@H]1O [Spectinomycin 2HCl],101% and 102%,93.5%,103%,102%,104%,99%,106%,94.4%
